SMILES strings stand for the structures. Records with an inconclusive call do not appear. The source made the active and inactive calls. The call rests on the fitted dose curve.
On the % scale 0 is the no-effect control and ±100 the full control effect.

For this experiment, the target named is Nucleoprotein (Lymphocytic choriomeningitis virus (strain Armstrong)) (UniProt P09992). In words: qHTS for Inhibitors of the Functional Ribonucleoprotein Complex (vRNP) of Lymphocytic Choriomeningitis Arenaviruses (LCMV): LCMV Primary Screen - GLuc reporter signal (AID 1347086). Further: nearly all actives have a fitted effect of over 70% in size. To be noted: LCMV minigenome vRNP cell assay, Gaussia luciferase reporter; series mostly up to 57.5 µM; activity change, negative = inhibition: at the top concentration. For orientation: qHTS replaces the single test concentration by a dilution series.
Sequence of Nucleoprotein (Lymphocytic choriomeningitis virus (strain Armstrong)) (P09992 whole entry, looked up): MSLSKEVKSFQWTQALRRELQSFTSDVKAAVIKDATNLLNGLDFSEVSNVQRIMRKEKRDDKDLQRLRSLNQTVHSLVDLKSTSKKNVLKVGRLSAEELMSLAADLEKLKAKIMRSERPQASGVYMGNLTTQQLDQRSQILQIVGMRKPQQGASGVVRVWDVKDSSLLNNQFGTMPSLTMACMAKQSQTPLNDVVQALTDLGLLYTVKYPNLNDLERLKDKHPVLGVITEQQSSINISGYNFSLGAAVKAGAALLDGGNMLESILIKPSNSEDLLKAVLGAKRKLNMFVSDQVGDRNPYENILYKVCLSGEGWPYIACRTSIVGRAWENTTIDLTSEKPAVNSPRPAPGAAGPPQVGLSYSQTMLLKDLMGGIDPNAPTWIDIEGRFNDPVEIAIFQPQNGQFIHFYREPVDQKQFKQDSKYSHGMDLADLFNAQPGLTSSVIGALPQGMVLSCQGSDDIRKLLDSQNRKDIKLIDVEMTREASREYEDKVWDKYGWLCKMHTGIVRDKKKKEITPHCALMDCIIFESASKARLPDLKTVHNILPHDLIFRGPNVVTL
`N[C@@H](Cc1cc(I)c(O)c(I)c1)C(=O)O`: the “activity change, negative = inhibition” value is 14.7% (inactive).
The same measure, in the same setting: the value for `CN(Cc1ccc(C(C)(C)C)cc1)Cc1cccc2ccccc12` was -1.87% (inactive).
As to `O=C(O)c1ccc(OCCN2CCCCC2)cc1`, the “activity change, negative = inhibition” value was -2.18% (inactive).
Still for that read-out and setting: the value for `COc1ccc2c(c1)C(=O)N(CCc1ccc(S(=O)(=O)NC(=O)NC3CCCCC3)cc1)C(=O)C2(C)C` was 52.9% (inactive).
Still for that read-out and setting: then `CN1CCN(CCC(=O)N2c3ccccc3Sc3ccc(C(F)(F)F)cc32)CC1`, with -36.4% (inactive).
Take `N[C@H](Cc1c[nH]c2ccccc12)C(=O)O`: the “activity change, negative = inhibition” value is -0.624% (inactive).
Still for that read-out and setting: then `CCOCCn1c(N2CCCN(C)CC2)nc2ccccc21`, with 14.4% (inactive).
The same measure, in the same setting: the value for `CCCCC(=O)O[C@]1(C(=O)CO)[C@@H](C)C[C@H]2[C@@H]3CCC4=CC(=O)C=C[C@]4(C)[C@@]3(F)[C@@H](O)C[C@@]21C` was 38.7% (inactive); that for `O=C1OC2(c3ccccc31)c1cc(I)c(O)c(I)c1Oc1c2cc(I)c(O)c1I` was -10.7% (inactive); that for `C[C@H]1C[C@H]2[C@@H]3CCC4=CC(=O)C=C[C@]4(C)[C@H]3C(=O)C[C@]2(C)[C@@]1(O)C(=O)CO` was 64% (inactive).
Same read-out and setting: then `C[C@]1(Cn2ccnn2)[C@H](C(=O)O)N2C(=O)C[C@H]2S1(=O)=O`, with 26.6% (inactive).
For `COc1ccccc1N1CCN(CCCNc2cc(=O)n(C)c(=O)n2C)CC1`, the Potency entry was “inactive”.
Regarding `Cc1c(N(C)C)c(=O)n(-c2ccccc2)n1C`, the “activity change, negative = inhibition” value is 6.65% (inactive).
Still for that read-out and setting: then `C[C@@H]1CCC[C@H](C)N1CCCC(O)(c1ccccc1)c1ccccn1` (stereo partly specified), with 5.15% (inactive).
On the same count and under the same terms, then `CC1(C)O[C@@H]2C[C@H]3[C@@H]4C[C@H](F)C5=CC(=O)CC[C@]5(C)[C@H]4[C@@H](O)C[C@]3(C)[C@]2(C(=O)CO)O1`, with 12% (inactive); and `CC(C)C(=O)Nc1cccc(C2CN3CCSC3=N2)c1` (stereo unspecified), with -12.9% (inactive).

Values taken from PubChem BioAssay (NCATS).
